Pf Dd2 inh = blocks growth of Plasmodium falciparum Dd2 parasites | P. falciparum Dd2 growth, SYBR Green, 72 h; stronger effect = lower value | activity change, % at 10 µM | actives 2.3% (n = 94,000); in the data active = activity change below about -80%; inconclusive = no clear call, values can overlap the other calls
C diff HTS = inhibitors of Clostridium difficile growth. growth activity, negative = inhibition, % at 16 µg/mL (by protocol). actives 0.25% (n = 86,000). Clostridium difficile clinical isolate growth, OD600, 24 h; stronger effect = lower value;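 active = mean growth activity at or below -80% and every replicate also at or below -80%; inconclusive = mean at or below -80% but some replicate above -80%; inactive = mean growth activity above -80%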;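 note: 0% = DMSO wells and -100% = levofloxacin 16 µg/mL wells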
T cruzi growth = inhibitors of T. cruzi proliferation; T. cruzi beta-gal in NIH3T3, GalScreen luminescence, 90 h; inhibition, % at 8.34 µM; actives 5.9% (n = 77,000); AID 624255;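 active = mean inhibition above about 93%, with at least 55% of replicates each passing it, limit read from the data, passing the limit was not always enough; inconclusive = only one of those two conditions holds; inactive = neither condition holds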
The depositor's hits bear a star. The list is not random: actives were taken first. Their share in the collection is about 6.7%.

`COc1ccc(S(=O)(=O)N(C)C[C@@H]2OCCCC[C@H](C)Oc3ccc(NC(=O)Cc4ccccc4)cc3C(=O)N([C@H](C)CO)C[C@H]2C)cc1` gave Pf Dd2 inh -84*, C diff HTS 8 and T cruzi growth 98.
For CCCN(C)C[C@@H]1Oc2ncc(C#Cc3ccc(OC)cc3)cc2C(=O)N([C@H](C)CO)C[C@@H]1C the results were Pf Dd2 inh -81* and C diff HTS 15.
`CC(C)NC(=O)N(C)C[C@H]1Oc2ccc(NS(C)(=O)=O)cc2CC(=O)N([C@H](C)CO)C[C@H]1C` gave Pf Dd2 inh 4 and C diff HTS -1.
For COc1ccc(-c2ccc3c(c2)O[C@H](CN(C)Cc2cccnc2)[C@@H](C)CN([C@@H](C)CO)S3(=O)=O)cc1 the results were Pf Dd2 inh -57 and C diff HTS -10.
`CCCC#Cc1ccc2c(c1)O[C@H](CN(C)C(=O)c1ccccc1F)[C@H](C)CN([C@H](C)CO)S2(=O)=O` gave Pf Dd2 inh -81*, C diff HTS 17 and T cruzi growth 33.
`COc1ccccc1CNC(=O)C[C@@H]1C[C@H]2c3cc(NC(=O)Nc4ccccc4F)ccc3O[C@H]2[C@@H](CO)O1` gave Pf Dd2 inh -52, C diff HTS 0 and T cruzi growth -13.
COc1ccc(C#Cc2ccc([C@H]3[C@@H](CO)N4CCCCN(Cc5ccccc5F)C[C@H]34)cc2)cc1 was read as Pf Dd2 inh -72, C diff HTS -100* and T cruzi growth -9.
COc1ccc(CN(C)C[C@@H]2Oc3c(NC(=O)CCCCCC(=O)Nc4ccccc4N)cccc3C(=O)N([C@@H](C)CO)C[C@H]2C)cc1 was read as Pf Dd2 inh -90* and C diff HTS -3.
CN(C)CCCNC(=O)C[C@H]1CC[C@@H]2[C@H](COc3ccc(NC(=O)NC4CCCC4)cc3C(=O)N2C)O1 was read as Pf Dd2 inh -1, C diff HTS 0 and T cruzi growth 19.
For O=C(C[C@@H]1CC[C@H](NC(=O)Nc2cc(F)ccc2F)[C@@H](CO)O1)Nc1ccc(-c2ccccc2)cc1 the results were Pf Dd2 inh 10 and T cruzi growth -17.
`COc1ccc(C#Cc2ccc3c(c2)[C@@H]2[C@@H](CCN2C(=O)c2cnccn2)[C@@H](CO)N3)cc1` gave Pf Dd2 inh -24, C diff HTS 78 and T cruzi growth 82.
For O=C(C[C@H]1CC[C@@H]2[C@H](COC[C@@H](O)CN2Cc2cc(F)ccc2F)O1)NCc1ccc(Cl)cc1 the results were Pf Dd2 inh -9, C diff HTS 2 and T cruzi growth 40.
For Cc1cc(C(=O)Nc2cccc3c2O[C@@H](CN(C)S(=O)(=O)c2c(C)noc2C)[C@@H](C)CN([C@H](C)CO)C3=O)n(C)n1 the results were Pf Dd2 inh 1, C diff HTS 3 and T cruzi growth 82.
Cc1cccc(S(=O)(=O)N2CCCCN3[C@H](C2)[C@@H](c2ccc(-c4ccccc4)cc2)[C@@H]3CO)c1 was read as Pf Dd2 inh -25, C diff HTS -5 and T cruzi growth 77.
For C[C@H]1CN([C@@H](C)CO)C(=O)c2cc(NC(=O)Cc3ccccc3)ccc2O[C@@H]1CN(C)C(=O)Nc1ccc(C(F)(F)F)cc1 the results were Pf Dd2 inh 2, C diff HTS -7 and T cruzi growth 7.
Screening COc1cccc(C#Cc2ccc([C@@H]3[C@@H](CO)N4C(=O)CN(C(=O)Cc5ccccc5)C[C@H]34)cc2)c1 returned Pf Dd2 inh -4 and C diff HTS -1.
Screening COc1ccc(S(=O)(=O)N(C)C[C@H]2OCCCC[C@H](C)Oc3ccc(NS(=O)(=O)c4cccs4)cc3C(=O)N([C@H](C)CO)C[C@H]2C)cc1 returned Pf Dd2 inh -81*, C diff HTS -2 and T cruzi growth -37.
C[C@H]1CN([C@@H](C)CO)C(=O)c2cccc(NC(=O)c3nc4ccccc4s3)c2O[C@@H]1CN(C)S(=O)(=O)c1ccccc1 was read as Pf Dd2 inh -81*, C diff HTS -2 and T cruzi growth 50.
Cc1ccccc1S(=O)(=O)N1C[C@@H]2N[C@H](C1)C2c1ccc(-c2ccc(C(=O)N(C)C)cc2)cc1 (stereo partly specified) was read as Pf Dd2 inh -24 and C diff HTS -16.
`N#C[C@@H]1[C@H](c2ccc(C3=CCCCC3)cc2)[C@H](CO)N1C(=O)NC1CCCC1` gave Pf Dd2 inh -83* and C diff HTS 37.
For N#C[C@H]1[C@@H](c2ccc(C3=CCCCC3)cc2)[C@H](CO)N1C(=O)NC1CCCC1 the results were Pf Dd2 inh 15 and C diff HTS 37.
`COc1ccc(S(=O)(=O)Nc2ccc3c(c2)CC(=O)N([C@H](C)CO)C[C@@H](C)[C@@H](CN(C)Cc2ccc(C(=O)Nc4ccccc4N)cc2)O3)cc1` gave Pf Dd2 inh -85*, C diff HTS 0 and T cruzi growth 65.
For COc1ccc(S(=O)(=O)N[C@@H]2C=C[C@H](CC(=O)NCCc3ccncc3)O[C@@H]2CO)cc1 the results were Pf Dd2 inh -5, C diff HTS 0 and T cruzi growth 39.
`C[C@@H]1CN([C@@H](C)CO)C(=O)c2cc(NS(=O)(=O)c3ccccc3)ccc2O[C@@H](C)CCCCO[C@H]1CN(C)S(=O)(=O)c1ccc(F)cc1` gave Pf Dd2 inh -21, C diff HTS -1 and T cruzi growth 57.
Screening CO[C@H](CN(C)S(=O)(=O)c1ccc(Cl)cc1)[C@@H](C)CN([C@H](C)CO)S(=O)(=O)c1cccc(Cl)c1 returned Pf Dd2 inh -12 and T cruzi growth 76.
Screening O=C(N[C@@H]1CC[C@@H](CCNC(=O)c2cnccn2)O[C@@H]1CO)c1ccc2c(c1)OCO2 returned Pf Dd2 inh -9 and T cruzi growth -30.
C[C@H]1CN([C@@H](C)CO)C(=O)c2cc(C#Cc3ccccc3)cnc2O[C@@H]1CN(C)C(=O)CCN1CCCCC1 was read as Pf Dd2 inh -52, C diff HTS 4 and T cruzi growth 26.
`OC[C@@H]1Nc2ccc(-c3ccccc3)cc2[C@@H]2[C@H]1CCN2Cc1ccccc1F` gave Pf Dd2 inh -16, C diff HTS -7 and T cruzi growth 42.
`COc1ccc2c3c(n(C)c2c1)[C@H](CO)N(Cc1ccc(Cl)cc1)CC31CCN(CC2CC2)CC1` gave Pf Dd2 inh -88* and C diff HTS 15.
C[C@@H]1CN([C@H](C)CO)C(=O)c2cc(NS(=O)(=O)c3ccc(Cl)cc3)ccc2O[C@@H]1CN(C)C was read as Pf Dd2 inh -32 and C diff HTS 5.
`COc1ccc(S(=O)(=O)Nc2cccc3c2O[C@@H](CN(C)C(=O)Nc2ccccc2)[C@H](C)CN([C@@H](C)CO)C3=O)cc1` gave Pf Dd2 inh 6, C diff HTS -9 and T cruzi growth 13.
`C[C@H](CO)N1C[C@H](C)[C@@H](CN(C)C(=O)CCCN(C)C)OCCCC[C@H](C)Oc2ccc(NC(=O)Nc3ccc(F)cc3)cc2C1=O` gave Pf Dd2 inh 18, C diff HTS -2 and T cruzi growth 8.
`COc1cccc(NC(=O)N(C)C[C@H]2Oc3ncc(/C=C/c4ccccc4)cc3C(=O)N([C@H](C)CO)C[C@@H]2C)c1` gave Pf Dd2 inh -65 and C diff HTS -2.
